Results taken from PubChem BioAssay.
Calls of active or inactive are those of the source.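 Rule for the calls, unless noted: active = NADPH fluorescence slope more negative than the mean of all samples by about 3 SD, 99.7% confidence; inactive = the rest.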

What was measured:
[1] = inhibitors of TNFa-induced NFkB p65 translocation, primary screen, imaging, HUVEC, MLSMR starter and 10KST1 sets (AID 438;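 active = inhibition above 20% together with a positive visual image hit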;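 note: compound added about 3h40 before a 20 min TNFalpha stimulation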;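 for inhibition: signal is the nuclear over cytoplasmic p65 intensity ratio per well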); conditions: HUVEC TNFa-induced p65 nuclear translocation; cell count: measured here: nuclei count (cytotoxicity indicator), at 2.08 µM; inhibition: at 2 µM, stronger effect = higher value, 0% TNFa-plus-vehicle, 100% no-TNFa wells
[2] = reduction of polyQ htt aggregates in cells – imaging, exon1htt(103Q)mCFP cells, high-content imaging, primary screen (AID 483;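 active = visual image review flags a hit and inhibition of aggregation exceeds 20%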;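 note: compound exposure lasted 3 days before fixation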;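 for nuclei count: percent of the per-plate median nuclei count of sample wells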); conditions: exon1htt(103Q)mCFP cell line, aggregate imaging, at 2 µM; inhibition of aggregation: stronger effect = higher value; nuclei count: measured here: cell count, toxicity
[3] = endothelial E-selectin expression blockers – imaging, HUVEC, immunofluorescence, MLSMR starter and 10KST1 sets, primary screen (AID 487;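 active = visually confirmed hit in the image check and inhibition above 20%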;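 for inhibition: signal is fraction of cell area covered by stained E-selectin grains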;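 for nuclei count: 100% = median nuclei count of all wells on the same plate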); conditions: HUVEC TNFalpha-induced E-selectin immunofluorescence imaging, at 2 µM; inhibition: stronger effect = higher value; nuclei count: measured here: cell number, toxicity
[4] = molecular target: Voltage-gated potassium channel subunit beta-2 (Rattus norvegicus) (UniProt P62483); test: inhibitors of rat Kvbeta2 reductase activity – biochemical, NADPH fluorescence, primary screen (AID 622;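 active = fluorescence slope higher than the sample average by over 3 SD, cut at about -0.22 in these data, passing the limit was not always enough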;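 note: slope of raw intensity against log time taken from 70 to 1610 s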); conditions: recombinant KvBeta, 4-cyanobenzaldehyde reduction, at 10 µM, stronger effect = higher value
[5] = molecular target: Voltage-gated potassium channel subunit beta-2 (Rattus norvegicus) (UniProt P62483); test: enhancers of rat Kvbeta2 NADPH turnover – biochemical, NADPH fluorescence, primary screen (AID 623); conditions: Recombinant KvBeta, NADPH fluorescence decrease slope, 10 min; at 10 µM; stronger effect = lower value;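 note: fluorescence intensity change per second fitted from 20 to 320 s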
[6] = molecular target: Alpha-2C adrenergic receptor (Homo sapiens) (UniProt P18825); test: compounds altering alpha2C-coupled GIRK flux – cell-based, HEK293 alpha2C/GIRK1/2, thallium flux, primary screen (AID 624;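 active = fluorescence slope after compound addition differing from the mean of all screened samples at 99.7% confidence, in either direction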;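 note: slope of fluorescence ratio to pre-addition baseline per second over 15 to 24 s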); conditions: thallium flux BTC fluorescence, at 10 µM, actives lie on both sides
[7] = blockers of RIG-like receptor reporter activation – cell-based, Sendai virus stimulus, luciferase, 10K MLSCN set, TLR/RLR signaling modifier project, primary screen (AID 602276;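 active = inhibition at or above 50% at 10 µM; inactive = inhibition below 50%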;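 note: firefly luciferase from ISG56 promoter only with Renilla not read in this screen; 0% = Sendai virus plus DMSO and 100% = medium plus DMSO without virus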); conditions: HEK293 RL24 IRF3 luciferase reporter, at 10 µM, stronger effect = higher value
[8] = TLR3 IRF3 reporter activation blockers – cell-based, poly I:C stimulus, luciferase, 10K MLSCN set, primary screen (AID 602277;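 active = inhibition of the reporter signal at or above 50%; inactive = inhibition below 50%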); conditions: HEK293-TLR3 RL24 IRF3 luciferase reporter, at 10 µM, stronger effect = higher value

Voltage-gated potassium channel subunit beta-2 (Rattus norvegicus), sequence (P62483 whole entry, looked up): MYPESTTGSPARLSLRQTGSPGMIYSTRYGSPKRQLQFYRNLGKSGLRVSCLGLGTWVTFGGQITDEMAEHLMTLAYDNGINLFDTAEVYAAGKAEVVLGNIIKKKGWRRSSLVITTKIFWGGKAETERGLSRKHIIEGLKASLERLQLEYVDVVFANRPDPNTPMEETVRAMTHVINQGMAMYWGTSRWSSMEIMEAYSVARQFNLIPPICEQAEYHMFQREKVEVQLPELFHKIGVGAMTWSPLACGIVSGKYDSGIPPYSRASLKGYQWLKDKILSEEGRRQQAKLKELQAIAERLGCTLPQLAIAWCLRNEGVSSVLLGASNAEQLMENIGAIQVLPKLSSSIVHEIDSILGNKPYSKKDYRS
Alpha-2C adrenergic receptor (Homo sapiens), sequence (P18825 whole entry, looked up): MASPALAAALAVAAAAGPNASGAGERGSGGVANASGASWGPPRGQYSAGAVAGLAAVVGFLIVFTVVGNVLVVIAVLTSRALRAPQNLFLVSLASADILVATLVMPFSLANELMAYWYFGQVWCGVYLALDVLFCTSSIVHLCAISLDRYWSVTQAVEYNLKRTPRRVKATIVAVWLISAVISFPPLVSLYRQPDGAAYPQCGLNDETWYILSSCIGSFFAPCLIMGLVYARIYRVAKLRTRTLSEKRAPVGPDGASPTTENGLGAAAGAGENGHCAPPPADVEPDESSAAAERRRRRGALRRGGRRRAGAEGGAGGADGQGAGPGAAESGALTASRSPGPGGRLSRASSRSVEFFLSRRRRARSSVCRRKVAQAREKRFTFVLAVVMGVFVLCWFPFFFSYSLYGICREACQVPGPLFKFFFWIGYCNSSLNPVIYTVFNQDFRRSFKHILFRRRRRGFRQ

| Compound | cell count [1] | inhibition [1] | inhibition of aggregation [2] | nuclei count [2] [%] | inhibition [3] | nuclei count [3] [%] | fluorescence slope [4] | NADPH fluorescence slope [5] | slope [6] | inhibition [7] | inhibition [8] |
| --- | --- | --- | --- | --- | --- | --- | --- | --- | --- | --- | --- |
| COc1ccc(N(CC(=O)Nc2cc(C)ccc2C)S(=O)(=O)c2c(C)nn(C)c2C)cc1 | 499 | -2.3% (inactive) | 30.5% (inactive) | 65.3 | -8.4% (inactive) | 101 | -0.603 (inactive) | -2.9e-05 (inactive) | 0.0057 (inactive) | -2.9% (inactive) | 21.3% (inactive) |
| Cc1ccc(/C=c2\s/c(=C(/C#N)C(=O)N3CCCC3)n(Cc3ccco3)c2=O)s1 | 627 | 2.8% (inactive) | -17.3% (inactive) | 101 | -28.1% (inactive) | 136 | -0.59 (inactive) | 2e-05 (inactive) | 0.00315 (inactive) | 16.4% (inactive) | -21.1% (inactive) |
| CCc1nnc(NC(=O)CSc2nnc(-c3cc4ccccc4cc3O)n2CC)s1 | 674 | -7.8% (inactive) | 1.7% (inactive) | 109 | -52.3% (inactive) | 125 | -0.511 (inactive) | 2.5e-06 (inactive) | 0.00587 (inactive) | 7.37% (inactive) | 11.2% (inactive) |
| CCN(C(=O)c1c(OC)cccc1OC)c1nnc(-c2cccnc2)s1 | 892 | 3.3% (inactive) | -35.8% (inactive) | 105 | -49.6% (inactive) | 137 | -0.336 (inactive) | -3.4e-05 (inactive) | 0.00467 (inactive) | 8.32% (inactive) | 18.6% (inactive) |
| Fc1ccccc1Cn1nnc2c(-n3ccnc3)ncnc21 | 573 | -1.6% (inactive) | -7.5% (inactive) | 103 | -55.2% (inactive) | 106 | -0.519 (inactive) | 3.6e-05 (inactive) | 0.00439 (inactive) | -9.4% (inactive) | -13.8% (inactive) |
| O=C(Nc1cccnc1)Nc1ccccn1 | 571 | -4.3% (inactive) | 6.4% (inactive) | 106 | -6.7% (inactive) | 74.1 | -0.432 (inactive) | -4.6e-05 (inactive) | 0.00395 (inactive) | -5.87% (inactive) | 0.317% (inactive) |
| COc1cccc(NC(=O)C2C3C=CC4(O3)C2C(=O)N(C(C)C)C4C(=O)NC2CCCCC2C)c1 (stereo not given) | 424 | 2.6% (inactive) | -8.5% (inactive) | 110 | -98.5% (inactive) | 114 | -0.525 (inactive) | 3.5e-06 (inactive) | 0.00614 (inactive) | 2.64% (inactive) | 7.71% (inactive) |
| CCOc1ccccc1NC(=O)NC1CCN(CC(=O)Nc2ccc3c(c2)OCCO3)CC1 | 285 | -4.8% (inactive) | 2% (inactive) | 115 | -0.8% (inactive) | 87.4 | -0.499 (inactive) | 4.9e-05 (inactive) | 0.00583 (inactive) | 19.4% (inactive) | 26.5% (inactive) |
| O=C(COc1ccc(=O)n(-c2ccccc2)n1)Nc1ccccc1 | 600 | 8% (inactive) | -6.4% (inactive) | 114 | 23.8% (inactive) | 119 | -0.471 (inactive) | 7.6e-06 (inactive) | 0.00619 (inactive) | 9.72% (inactive) | 23.6% (inactive) |
| CN(C)C(=O)c1ccc(COc2ccccc2Br)o1 | 730 | -11% (inactive) | 27.2% (inactive) | 71.4 | -26.4% (inactive) | 104 | -0.606 (inactive) | -2.2e-05 (inactive) | 0.0062 (inactive) | -40.1% (inactive) | -62.5% (inactive) |
| CN(C)S(=O)(=O)c1ccc(/C(O)=C2/C(=O)C(=O)N(CCN3CCCCC3)C2c2cccnc2)cc1 (stereo not given) | 391 | 5.5% (inactive) | 5.7% (inactive) | 88.2 | -68.5% (inactive) | 113 | -0.396 (inactive) | 2e-05 (inactive) | 0.00576 (inactive) | -17.9% (inactive) | -24% (inactive) |
| CSC1=N/C(=C\C=C\c2cccs2)C(=O)S1 | 374 | -11.5% (inactive) | -80.1% (inactive) | 106 | 0.2% (inactive) | 115 | -0.343 (inactive) | -4.4e-05 (inactive) | 0.00431 (inactive) | 10.5% (inactive) | 28.8% (inactive) |
| Cc1onc(-c2c(Cl)cccc2Cl)c1C(=O)NCC1CCCO1 (stereo not given) | 394 | 6.8% (inactive) | 15.4% (inactive) | 87.4 | -10.7% (inactive) | 113 | -0.519 (inactive) | 1.7e-05 (inactive) | 0.00578 (inactive) | -10.3% (inactive) | 10.7% (inactive) |
| CCCCn1nnc(NC(=O)c2cc3ccccc3o2)n1 | 615 | 2.2% (inactive) | 3.5% (inactive) | 106 | -13.4% (inactive) | 90.8 | -0.468 (inactive) | 1.2e-05 (inactive) | 0.00257 (inactive) | -19% (inactive) | -27.4% (inactive) |
| COC(=O)c1ccc(NC2(C#N)C(=O)Nc3ccccc32)cc1 (stereo not given) | 246 | 7.6% (inactive) | 15% (inactive) | 95.5 | -208% (inactive) | 116 | -0.408 (inactive) | -1.9e-05 (inactive) | 0.00466 (inactive) | 19% (inactive) | 8.66% (inactive) |
| COc1cc(NC(=O)CSCc2cnn(-c3ccccc3)c2-n2cccc2)cc(OC)c1 | 662 | 6.1% (inactive) | 9.3% (inactive) | 97.9 | -32% (inactive) | 98.1 | -0.315 (inactive) | -7.1e-05 (inactive) | 0.00868 (inactive) | 15.7% (inactive) | 11.2% (inactive) |
| CCOC(=O)C1CCCN(C(=O)c2cc3c(=O)n4cccc(C)c4nc3n2C)C1 (stereo not given) | 218 | -6% (inactive) | 3.5% (inactive) | 91.5 | 75.9% (active) | 66.5 | -0.467 (inactive) | -1.3e-05 (inactive) | 0.00547 (inactive) | 17.9% (inactive) | 23.7% (inactive) |
| Cc1ccc2nc(NC(=O)CN(C)S(=O)(=O)c3cccc4nsnc34)sc2c1 | 379 | -5.3% (inactive) | -0.2% (inactive) | 113 | -38.2% (inactive) | 101 | -0.41 (inactive) | -4.4e-05 (inactive) | 0.00524 (inactive) | 32.6% (inactive) | 25% (inactive) |
| CCC(C)(C(=O)NC1CCCC1)N(C(=O)c1cnccn1)c1c(C)n(C)n(-c2ccccc2)c1=O (stereo not given) | 568 | 3.8% (inactive) | 7% (inactive) | 91.3 | 15.6% (inactive) | 89.6 | -0.471 (inactive) | -0.000132 (inactive) | 0.00518 (inactive) | -1.44% (inactive) | 9.08% (inactive) |
| O=C(NCCCN1CCCC1=O)c1ccc2c(=O)n(Cc3ccco3)c(=S)[nH]c2c1 | 653 | -16.6% (inactive) | -35.1% (inactive) | 74 | -69.5% (inactive) | 101 | -0.572 (inactive) | 2.7e-05 (inactive) | 0.00624 (inactive) | 0.725% (inactive) | -15.6% (inactive) |
| S=c1[nH]nc(-c2cccc(Br)c2)o1 | 242 | 12.7% (inactive) | 15.6% (inactive) | 110 | -57.8% (inactive) | 120 | -0.361 (inactive) | 1.9e-05 (inactive) | 0.0039 (inactive) | 4.14% (inactive) | 8.86% (inactive) |
| O=C1CCCN1CCCNc1ncnc2c1[nH]c1ccc(Cl)cc12 | 465 | 0.8% (inactive) | -18.4% (inactive) | 101 | -164% (inactive) | 119 | -0.391 (inactive) | 3.6e-05 (inactive) | 0.00715 (inactive) | -14.5% (inactive) | -66.1% (inactive) |
| CCN(CC)c1ccc(NC(=O)CN2CCN(CC(=O)Nc3ccccc3F)CC2)cc1 | 348 | 3.1% (inactive) | 5.8% (inactive) | 104 | -45.9% (inactive) | 113 | -0.413 (inactive) | -3.8e-05 (inactive) | 0.00308 (inactive) | 12.9% (inactive) | 19.4% (inactive) |
| COC(=O)c1ccccc1OCC(=O)NC1CCCCC1 | 400 | 2.8% (inactive) | -13.9% (inactive) | 110 | -140% (inactive) | 112 | -0.511 (inactive) | -1.1e-05 (inactive) | 0.00395 (inactive) | -18.9% (inactive) | -61.5% (inactive) |
| CCOC(=O)C1=C(C)N=C2SCCC(=O)N2C1c1cc(Br)ccc1OC (stereo not given) | 466 | 2.7% (inactive) | -4.8% (inactive) | 108 | -16% (inactive) | 85 | -0.499 (inactive) | 7.4e-06 (inactive) | 0.00736 (inactive) | 17.2% (inactive) | 20.9% (inactive) |
